Screens deposited in PubChem by National Center for Advancing Translational Sciences (NCATS).
IDH1 R132H inh: blocks human mutant IDH1 R132H enzyme; O75874; IDH1-R132H enzyme, NADPH consumption, diaphorase/resazurin fluorescence; Potency, µM (highest dose often 76.6 µM), usual class: inhibitors; actives 0.093% (n = 390,000); also: nearly all actives have a fitted effect of over 65% in size
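IDH1-R132H (0.5 ug/mL dispensed) in pH 7.5 Tris buffer was preincubated 30 min with compound, then given a substrate mix of 0.016 mM NADPH and 2 mM alpha-KG for 80 min at room temperature; remaining NADPH was read by diaphorase/resazurin fluorescence.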
Nrf2 ARE act: activates Nrf2 signaling; actives 0.31% (n = 410,000); AID 624171; AREc32 ARE-luciferase reporter (MCF7-derived line), luminescence, 24 h; Potency, µM (top dose mostly 46.1 µM), actives largely listed as activators; also: nearly all actives have a fitted effect of over 65% in size
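Reporter line AREc32 (ARE-Fluc), seeded overnight in OPTI-MEM with 5% FBS; compound pin-transferred, 24 hr at 37 deg C, 5% CO2; luminescent read-out.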
LDHA inh: LDHA (human) enzyme inhibition. P00338. purified LDHA, NADH/diaphorase-resazurin fluorescence; hits give low values. activity change, % (values are at about 110 or 230 µM). actives 0.15% (n = 480,000). AID 1347041; in the data active = activity change below about -30%; inconclusive = mostly about -25% to -30%
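Human LDH5 (2 nM) was incubated with 0.06 mM NADH and 0.2 mM pyruvate for 5 min at room temperature in Tris pH 7.4. Remaining NADH was coupled through diaphorase/resazurin, and resorufin fluorescence was read at 0 and 20 min.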
Nrf2 inh: Nrf2 pathway inhibition. AID 504444. Potency, µM (top dose mostly 46 µM), most hits filed as inhibitors. A549 ARE-Fluc reporter, luciferase luminescence, 18-24 h. actives 2.1% (n = 360,000); also: nearly all actives have a fitted effect of over 60% in size
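Reporter: ARE-Fluc in A549. Exposure: 18-24 h, 37 °C, 5% CO2, 5% FBS OPTI-MEM. Readouts: fluorescent cytotoxicity (CellTiter-Fluor), then luminescent Nrf2 signal after BugLite.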
12-LOX inh: ALOX12 (human) lipoxygenase inhibition; P18054; purified 12hLO, xylenol orange hydroperoxide absorbance; Potency, µM (titrated, usually from 108 µM), most hits filed as inhibitors; actives 1.1% (n = 580,000); AID 1671190
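Purified human 12hLO at 150 nM in 25 mM Hepes, 0.01% Triton X-100, pH 7.0, preincubated 15 min at room temperature with compound. Reaction started with 40 uM arachidonic acid, 30 min at room temperature. Hydroperoxide measured by Fe-xylenol orange, 573/405 nm absorbance ratio.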
A549 tox-1: counter-screen for Nrf2 inhibitors: cytotoxicity in A549 cells. A549 ARE-Fluc cells, CellTiter-Fluor viability, 18-24 h. actives 0.16% (n = 390,000). Potency, µM (highest dose often 46 µM), usual class: inhibitors
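A549 ARE-Fluc cells in 5% FBS OPTI-MEM, 5000 cells/well, rested 2 h then exposed to compounds in concentration-response for 18-24 h at 37 °C. Viability by CellTiter-Fluor fluorescence (Ex 405/Em 525) after 30 min; luciferase luminescence (BugLite, 15 min, RT) read afterwards.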
FLuc counter 3: counter-screen for Nrf2 inhibitors: firefly luciferase enzyme inhibition | AID 720522 | Potency, µM (doses to about 57.5 µM), hits mostly inhibitors | shares compounds with Nrf2 inh | purified firefly luciferase, luminescence inhibition | actives 4% (n = 1,400); also: nearly all actives have a fitted effect of over 65% in size
Target sequence (P08659 whole entry, looked up): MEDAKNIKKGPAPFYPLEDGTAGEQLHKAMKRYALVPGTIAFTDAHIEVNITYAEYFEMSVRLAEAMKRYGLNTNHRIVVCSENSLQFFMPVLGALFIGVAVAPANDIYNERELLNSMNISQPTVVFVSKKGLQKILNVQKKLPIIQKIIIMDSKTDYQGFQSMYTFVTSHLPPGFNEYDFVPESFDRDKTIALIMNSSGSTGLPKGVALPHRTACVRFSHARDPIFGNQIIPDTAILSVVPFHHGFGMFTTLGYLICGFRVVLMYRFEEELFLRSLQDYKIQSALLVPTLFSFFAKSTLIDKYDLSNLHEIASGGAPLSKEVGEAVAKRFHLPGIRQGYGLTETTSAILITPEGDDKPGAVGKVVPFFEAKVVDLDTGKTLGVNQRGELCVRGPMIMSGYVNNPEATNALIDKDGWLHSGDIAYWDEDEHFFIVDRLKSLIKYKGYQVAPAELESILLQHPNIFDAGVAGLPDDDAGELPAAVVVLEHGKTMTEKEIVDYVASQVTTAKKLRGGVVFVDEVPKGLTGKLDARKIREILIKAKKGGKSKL
A549 tox-2: counter-screen for Nrf2 inhibitors: cytotoxicity in A549 ARE cells | shares compounds with Nrf2 inh | A549 ARE-Fluc cells, cytotoxicity counterscreen | Potency, µM (doses to about 46.1 µM), most hits filed as inhibitors | actives 2% (n = 1,400) | AID 720523;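 also: cells exposed to compounds for 18 to 24 hours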
Nrf2 ARE inh: Nrf2 inhibition confirmed, A549 ARE-luciferase | shares compounds with Nrf2 inh | A549 ARE-firefly luciferase reporter, luminescence | Potency, µM (series often up to 46.1 µM), most hits filed as inhibitors | actives 74% (n = 1,400); also: nearly all actives have a fitted effect of over 65% in size
Hits are given with their value; n = inactive; u = inconclusive; x = no result shown. An excerpt weighted towards active compounds, which were near 2.7% of everything screened. Unless noted, calls follow the shape of the dose curve; as a rule, active = well fitted curve in the direction sought with a large enough effect; inconclusive = small, poorly fitted or top-dose-only effect, or another doubt; inactive = no such curve, though single readings can be large; an effect the other way counts as inactive or inconclusive.

SMILES | IDH1 R132H inh | Nrf2 ARE act | LDHA inh | Nrf2 inh | 12-LOX inh | A549 tox-1 | FLuc counter 3 | A549 tox-2 | Nrf2 ARE inh
CC(=O)c1c(C)[nH]c(-c2ccccc2)nc1=S | n | n | n | n | n | n | x | x | x
Cc1cc(C(O)(C(F)(F)F)C(F)(F)F)cc(C)c1OC(=O)c1ccccc1F | x | x | n | x | n | x | x | x | x
CCOC(=O)N1CCC(Nc2ncnc3c2cnn3-c2ccc(C)cc2C)CC1 | n | n | n | 8.2µM | n | n | n | n | 13µM
CN(CC(=O)Nc1cc2[nH]c(=O)[nH]c2cc1Br)Cc1ccccc1N1CCOCC1 | x | x | n | x | n | x | x | x | x
CCOC(=O)N1CCC(Nc2cc(C)nc3c(-c4ccccc4OC)c(C)nn23)CC1 | n | n | n | 9.2µM | n | n | n | n | 12µM
Cc1cc(N(C)C)cc(C)c1/C=C/c1ccnc2ccccc12 | x | x | x | x | x | x | u | u | 9.2µM
O=C(CSc1nnc(-c2cccnc2)s1)Nc1ccnc2ccccc12 | n | n | n | 4.1µM | n | n | n | n | 5.2µM
CCCN(CC1COc2ccccc2O1)C(=O)CSc1nnnn1C1CCCC1 (centres undefined) | x | x | n | x | u | x | x | x | x
COc1ccc(C(=O)N/N=C(\c2ccccc2)c2ccccn2)cc1 | n | n | n | 8.2µM | n | u | n | n | u
COc1ccc(CNC(=O)Cc2nn(C)c(=O)c3ccccc23)cc1 | n | n | n | 5.8µM | n | n | n | n | 4.6µM
Cc1cccc(COCC(Cc2ccccc2)N2CCN(C(=O)c3ccc(Cl)c(Cl)c3)CCC2=O)c1 (centres undefined) | n | n | n | n | n | n | x | x | x
COC(=O)c1ccc(Cl)cc1NC(=O)N(Cc1ccc(OC)cc1)C1CCN(C(C)=O)CC1 | u | n | n | n | n | n | x | x | x
Cc1ccc(NC(=O)C2=C(c3ccccc3)NC(=S)NC2c2ccc(F)cc2)cc1 (centres undefined) | x | x | n | x | u | x | x | x | x
CN(C)C(=O)CCc1ccc2c3c([nH]c2c1)[C@]1(C)[C@@H](C(=O)N2CCCCC2)C[C@H](CC(=O)NC(C)(C)C)C(=O)N1CC3 | n | n | n | n | n | n | x | x | x
Cc1ccc(C[n+]2ccccc2)cc1 | n | n | n | 5.2µM | u | n | n | n | 21µM
OCC1CN(C2CCC2)CC12CCN(Cc1ccc(Br)o1)CC2 (centres undefined) | x | x | x | x | n | x | x | x | x
CCN(CC)c1ccc(/C=C/c2cc(Cl)nc3ccccc23)cc1 | x | x | n | x | x | x | x | x | x
CN(C)CCNC(=O)c1cc2c(s1)-c1ccc(Cl)cc1SC2 | n | n | n | 5.8µM | u | n | n | u | 0.013µM
C[C@H]1C[C@@H]2[C@H]([C@@H](O)C[C@@]3(C)[C@H]2CC[C@]3(O)C(=O)CO)[C@@]2(C)C=CC(=O)C=C12 | n | n | n | 0.026µM | n | n | n | n | 0.033µM
C[C@]12C=CC(=O)C=C1CC[C@@H]1[C@@H]2[C@@H](O)C[C@@]2(C)[C@H]1CC[C@]2(O)C(=O)COC(=O)CCC(=O)NCCc1ccc(O)cc1 | n | n | n | 0.12µM | n | n | n | 8.2µM | 5.8µM
COc1ccc(-c2c(C)sc(NC(=O)c3ccnn3C)c2C#N)cc1 | n | n | n | 6.5µM | n | n | n | u | x
COc1cc(OC)cc(-c2cc3nc(C)c(CCC(=O)NCc4ccccc4)c(C)n3n2)c1 | n | n | n | 7.3µM | n | n | n | n | 7.3µM
Cc1ccc(C(C(=O)NC2CCCC2)N(Cc2ccccc2)C(=O)c2csnn2)o1 (centres undefined) | n | n | n | n | n | n | x | x | x
N#Cc1nc(-c2ccco2)oc1N1CCN(c2cccc(Cl)c2)CC1 | n | n | n | 1.8µM | n | n | n | u | 10µM
Cc1cc[n+](CC(=O)c2ccccc2)c2ccccc12 | n | n | n | n | n | n | x | x | x
SMILES | IDH1 R132H inh | Nrf2 ARE act | LDHA inh | Nrf2 inh | 12-LOX inh | A549 tox-1 | FLuc counter 3 | A549 tox-2 | Nrf2 ARE inh
COc1cc(NC(=O)C2=CCN(Cc3ccccc3F)CC2)cc(OC)c1OC | x | x | u | x | n | x | x | x | x
CC(C)CCn1c(CN2CCN(c3ccccc3F)CC2)nc2c1c(=O)n(C)c(=O)n2C | x | x | n | x | n | x | x | x | x
O=C(CSc1cn(CCNC(=O)c2ccccc2F)c2ccccc12)Nc1ccc2c(c1)OCCO2 | n | n | n | n | n | n | x | x | x
Cc1ccc(C(=O)NC(=S)NNC(=O)COc2ccc([N+](=O)[O-])cc2)cc1 | n | n | n | n | u | n | x | x | x
Cc1cccc(N2CCN(CC(O)COc3ccc4ccccc4c3)CC2)c1 (centres undefined) | n | n | n | n | n | n | x | x | x
CC12CCC(=O)C=C1CCC1C3CC(O)C(O)(C(=O)CO)C3(C)CC(O)C12F (centres undefined) | n | n | n | 0.1µM | n | n | n | n | 0.052µM
CC(=O)Nc1nc(CC(C)C)cc(-c2ccccc2)c1C#N | n | n | n | n | n | n | x | x | x
CC1(C)CC(N2CCCC2)=CC(=[N+]2CCCCC2)C1 | n | n | n | 4.1µM | 40µM | n | n | n | 5.2µM
Cc1ccc(S(=O)(=O)N2[C@@H](c3ccc(Br)cc3)C(C(=O)O)=CC[C@H]2c2cccc(Cl)c2)cc1 | n | n | n | u | u | n | x | x | x
O=c1cc(N2CCOCC2)oc2c(-c3ccccc3F)nccc12 | x | x | x | x | n | x | x | x | x
CCCOc1ccc(NC(=O)c2ccc(Cl)cc2)c2cccnc12 | x | x | n | x | n | x | x | x | x
COc1ccc2ccccc2c1/C=C(/C#N)c1nc2ccccc2[nH]1 | x | x | n | x | u | x | x | x | x
Cn1c(SCC(=O)Nc2nncs2)nnc1-c1ccccc1 | x | x | n | x | n | x | x | x | x
O=C(N/N=C/c1ccccc1)c1cccs1 | x | x | n | x | n | x | x | x | x
CC12Cc3ccc4ccccc4c3C=C1C[N+](C)(C)C2 (centres undefined) | n | n | n | 1.3µM | n | n | n | n | 18µM
C[C@]12C=CC(=O)C=C1CC[C@@H]1[C@@H]2[C@@H](O)C[C@@]2(C)[C@H]1CC[C@]2(O)C(=O)COC(=O)CCC(=O)O | n | n | n | 0.046µM | n | n | n | n | 0.23µM
CCc1ccccc1N/C=C(\C#N)c1nc(-c2ccc(C)c(C)c2)cs1 | x | x | n | x | u | x | x | x | x
CCCC[n+]1c(/C=C/c2c(OC)cc(OC)cc2OC)ccc2ccccc21 | x | x | n | x | x | x | n | u | 1.6µM
